Most compounds without a hit are left out; they make up all but 10% or so of the library.
PNC inhibitor = inhibitors of perinucleolar compartment assembly; actives 3.1% (n = 140,000); AID 2417; activity change (PNC), negative = inhibition, % at 10 µM; PC3M PTB-GFP, PNC prevalence imaging, 16 h; hits give low values;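 active = readout at or below -70, meaning at least 70% loss of cells showing the perinucleolar compartment, a nuclear body marking cancer cells; inconclusive = readout between -30 and a set limit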;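 note: plate controls were DMSO wells for no effect and camptothecin positive control wells for full effect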
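PC3M cells stably expressing PTB-GFP, 750–1000 cells/well, treated 16 h at 37 °C with compound (23 nl of library stock), in duplicate. After paraformaldehyde fixation and Hoechst stain, imaged at 20x; PNC prevalence scored by image analysis.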
12-hLO inh = inhibitors of human 12-lipoxygenase (ALOX12); P18054; purified 12-hLO, xylenol orange hydroperoxide absorbance; actives 0.12% (n = 150,000); Potency, µM (top dose mostly 57.1 µM), inactives show at the highest dose activity change, negative = inhibition, actives largely listed as inhibitors; active = well fitted inhibition curve with a large enough effect; inconclusive = small, poorly fitted or top-dose-only effect; note: potency is the fitted concentration of half-maximal effect; nearly all actives have a fitted effect of over 55% in size
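150 nM 12hLO, 25 mM Hepes pH 7.0 + 0.01% Triton X-100; cpd preinc 15 min RT; 40 uM arachidonic acid, 30 min RT; Fe-XO 30 min; A573/A405 ratio as read-out.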
Lamin A splicing = modulators of lamin A splicing; HeLa LMNA splicing GFP/RFP minigene ratio, 48 h; Potency, µM (titrated, usually from 46.1 µM), for inactives: at the highest dose ratio change, negative = inhibition, actives largely listed as inhibitors; actives 0.01% (n = 200,000); AID 1487; active = well fitted inhibition curve with a large enough effect in the signal ratio, with a control signal flat, not every such curve was filed as active; inconclusive = small, poorly fitted or top-dose-only effect, or effect the other way, or a change in a side signal; the % refers to the signal ratio; note: potency is the fitted concentration of half-maximal effect
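S3 HeLa cells stably expressing lamin A-EGFP splicing minigene plus DsRed2, 600 cells/well, 48 h compound exposure at 37C. Laser-scanning cytometry; analysed as GFP (500-530 nm)/RFP (575-640 nm) total intensity ratio; 0.5% DMSO vehicle.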
ALDH1A1 inh = inhibitors of human aldehyde dehydrogenase 1A1; Potency, µM (titrated, usually from 75.3 µM), inactives show at the top dose activity, negative = inhibition, most hits filed as inhibitors; Purified ALDH1A1, NADH fluorescence, propionaldehyde substrate; actives 7.3% (n = 220,000); P00352; AID 1030;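 note: potency is the fitted concentration of half-maximal effect; plate controls were no enzyme wells and a reference inhibitor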
Target sequence (P00352 whole entry, looked up): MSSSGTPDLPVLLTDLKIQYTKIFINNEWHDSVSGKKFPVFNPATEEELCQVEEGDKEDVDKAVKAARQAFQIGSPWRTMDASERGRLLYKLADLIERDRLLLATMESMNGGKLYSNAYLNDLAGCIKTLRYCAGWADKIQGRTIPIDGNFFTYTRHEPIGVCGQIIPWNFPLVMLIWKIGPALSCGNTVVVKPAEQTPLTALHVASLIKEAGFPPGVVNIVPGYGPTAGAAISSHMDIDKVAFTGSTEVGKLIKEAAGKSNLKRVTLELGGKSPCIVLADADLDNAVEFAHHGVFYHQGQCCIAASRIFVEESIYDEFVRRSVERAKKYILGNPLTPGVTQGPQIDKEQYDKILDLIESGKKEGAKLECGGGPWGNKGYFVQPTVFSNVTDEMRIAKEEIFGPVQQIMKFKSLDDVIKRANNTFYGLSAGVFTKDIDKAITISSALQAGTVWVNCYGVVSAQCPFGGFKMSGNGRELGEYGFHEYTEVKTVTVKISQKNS
HPGD inh = inhibitors of human 15-hydroxyprostaglandin dehydrogenase (HPGD). actives 4.3% (n = 150,000). AID 894. Potency, µM, for inactives: at the top dose activity change, negative = inhibition, actives largely listed as inhibitors. purified HPGD, NADH fluorescence kinetic, PGE2 substrate. P15428; note: potency is the fitted concentration of half-maximal effect
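20 nM HPGD preincubated 15 min at room temperature with compound in 50 mM Tris-HCl pH 8, 0.01% Tween 20. Started with 1 mM NAD+ and 30 uM prostaglandin E2; NADH fluorescence (360/450 nm) read 5 times over 30-s intervals, last minus first.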
* = called active by the depositor; ? = inconclusive; . = not tested or not shown; [ ] = remark or other dose. Unless noted, calls come from the whole dose curve; as a rule, active = well fitted inhibition curve with a large enough effect (not every such curve was filed as active); inconclusive = small, poorly fitted or top-dose-only effect, or another doubt; inactive = no such curve, though single readings can be large or run the other way. Unless noted, % is set by controls: 0 for no effect and ±100 for the full control effect.

SMILES | PNC inhibitor | 12-hLO inh | Lamin A splicing | ALDH1A1 inh | HPGD inh
COC(=O)c1cccc(NC(=O)CSc2nnnn2C)c1 | 26 | -1% | 13% | 14µM* | -9%
CCN(CC)S(=O)(=O)c1ccc(N2CCCCC2)c(NC(=O)c2ccncc2)c1 | . | . | -4%[46 µM] | 11µM* | .
COc1ccc(C(=O)/C=C/c2ccccc2)c(OC)c1 | . | . | . | -10% | .
COc1ccc2[nH]cc(CCNc3ncnc4ccc(-c5cccc(C#N)c5)cc34)c2c1 | . | . | ? | -7% | .
C[C@@H](CNC(N)=O)NC(N)=O | . | 5%[11.4 µM] | . | 4%[13.5 µM] | -17%
CC(Oc1ccccc1)C(=O)N1CCN(Cc2cc(=O)n3nc(-c4ccccc4Cl)sc3n2)CC1 (centres undefined) | . | . | -15%[46 µM] | . | .
Cc1ccc(/C=C(\C#N)C(=O)NCc2ccco2)o1 | . | . | 15%[46 µM] | ? | .
CC(C)(Oc1ccc(Cl)cc1)C(=O)NCc1ccncc1 | -9 | 0% | -12% | -1% | 2%
O=C(CNCC1CCCCC1)Nc1ccc(N2CCCCC2)cc1 | . | . | -4%[9.22 µM] | ? | .
COc1cccc(CNC(=O)CCc2c(C)nn(-c3ccc(N4CCOCC4)nn3)c2C)c1 | . | . | 1%[46 µM] | . | .
COc1ccccc1NC=C1C(=O)OC2(CCCCC2)OC1=O | 5 | -8% | 8% | 0.056µM* | ?
Cc1cc(C)cc(NC(=O)C(=O)NCc2ccccn2)c1 | -84* | 1% | -5% | 4% | 2%
Cc1ccc(C)c(/C(O)=C2\C(=O)C(=O)N(Cc3cccnc3)C2c2cccnc2)c1 (centres undefined) | 5 | -11% | 21% | ? | 25µM*
O=C(COC(=O)c1c2c(nc3ccccc13)CCN(Cc1ccccc1)C2)Nc1c(F)cccc1F | 5 | 0% | ? | ? | -3%
CCOC(=O)Cn1c(=O)n(CC2CCCO2)c2nc(-c3cc(OC)ccc3OC)nc(C(N)=O)c21 (centres undefined) | . | . | -9%[46 µM] | . | .
O=C(CNS(=O)(=O)c1ccccc1)NCC(=O)OCc1ccc(C(=O)c2ccccc2)cc1 | 30 | 1% | 5% | -22% | 20µM*
CCC(=O)OCC(=O)C1(OC(=O)CC)C(C)CC2C3CCC4=CC(=O)C=CC4(C)C3(Cl)C(O)CC21C (centres undefined) | . | -1% | . | -2% | -7%
CCN(CC)c1ccc(SS(=O)(=O)O)cc1 | 0 | -10% | 12% | 13µM* | 8.9µM*
COc1ccc(C(C)C)cc1S(=O)(=O)N1CCN(C)CC1 | 54 | 1% | 14% | ? | -3%
Cc1cc(C)cc(-n2ccn(Cc3ccccc3C)c(=O)c2=O)c1 | . | . | 2%[46 µM] | . | .
CCOC(=O)c1sc(SCC(=O)Nc2ccc(N(C)C)cc2)nc1N | ? | -1% | ? | 22µM* | -6%
CCn1c(SCc2nc3scc(-c4ccccc4)c3c(=O)[nH]2)nnc1-c1cccs1 | -3 | -3% | -18% | ? | -18%
Cn1ccc2cc(S(=O)(=O)N3CCN(C(=O)Nc4cccc(F)c4)CC3)ccc21 | . | . | -13%[46 µM] | . | .
CCOC(=O)Cc1csc(SCC(=O)NC2CCCC(C)C2C)n1 (centres undefined) | ? | 2% | -6% | ? | 25µM*
CCCCn1c(SCC(=O)Nc2ccccc2C(F)(F)F)nc2ccsc2c1=O | ? | -1% | 18% | 28µM* | -15%
SMILES | PNC inhibitor | 12-hLO inh | Lamin A splicing | ALDH1A1 inh | HPGD inh
COc1ccc(C(=O)NNc2ccccc2)cc1OC | -3 | ? | 7% | 22µM* | ?
COCCN(C(=O)CC(C)(C)C)c1nnc(-c2cccnc2)s1 | -6 | 3% | -11% | 0% | -4%
CCOc1ccccc1N(CC(=O)OC)S(C)(=O)=O | -106* | 2% | -1% | -14% | -7%
CC(C)=CCCC(C)NC(=O)NC1CCCCC1 (centres undefined) | 0 | -3% | -1% | 0% | 35µM*
CCSc1nc(O)c(C2OC(=O)c3c2ccc(OC)c3OC)c(=O)n1CC (centres undefined) | -122* | 1% | 10% | -8% | .
CC[C@H](NC(=O)c1c(C)c(-c2ccccc2)nc2ccccc12)c1ccccc1 | . | -5% | -32% | 5µM* | -30%
COc1ccc(C2C3=C(CCCC3=O)Nc3nc(SCc4ccccc4)nn32)cc1OC (centres undefined) | -86* | 28% | 11% | 2% | -16%
CC(=O)c1ccc(N2CCN(S(=O)(=O)c3ccc4c(c3)CC(C)N4C(=O)C3CCC3)CC2)cc1 (centres undefined) | . | . | -1%[46 µM] | . | .
O=C(Nc1nc(-c2ccccc2)cs1)c1ccc2c(=O)n3c(nc2c1)CCCCC3 | -3 | -2% | ? | 28µM* | .
N#C/C(=N\Nc1ccccc1F)C(=N)N1CCCCC1 | -85* | -24% | -11% | ? | -23%
CCc1ccc(NC(=O)Cn2nnc(-c3ccccc3N)n2)cc1 | . | . | -1%[46 µM] | . | .
COc1cc2c(cc1OC)CN(C(=O)c1cccs1)CC2 | -4 | -3% | 7% | -3% | -6%
CCCCn1c(NCc2ccc(N(C)C)cc2)nc2ccccc21 | . | . | . | 14µM* | .
O=C1[C@H]2[C@H]3[C@H](O)[C@H](O)C/C(=N/OC[C@@H](O)COCc4ccco4)[C@@H]3CC[C@@H]2C(=O)N1Cc1ccccc1 | . | . | . | -9%[13.5 µM] | .
CS(=O)(=O)Nc1nnc(Cc2ccccc2)s1 | -100* | 2% | ? | -8% | -24%
COc1ccc(/C(O)=C2/C(=O)C(=O)N(CCN3CCOCC3)C2c2cccnc2)cc1OC (centres undefined) | 212 | -4% | 1% | 25µM* | -20%
COC(=O)C/C=C/[C@@H](C)[C@@H](/C=N/O[C@@H](C)c1cn([C@H](CO)Cc2ccccc2)nn1)NS(=O)(=O)c1ccc(C)cc1 | -20 | -4% | 4% | 18µM* | -2%
CCc1cc(SC#N)cc(C)c1NC(=O)CCl | 29 | 1% | ? | -4% | 16µM*
Cc1ccc(Cl)cc1NC(=S)N(Cc1ccccc1)Cc1cccnc1 | . | . | ? | -15% | .
CCOCCCNC(=O)CN1C(=O)CCn2nc(-c3cccn3C)cc21 | . | . | -6%[46 µM] | . | .
CCNc1ccc(C(=O)NN=C2CCCC2)cc1[N+](=O)[O-] | . | . | 8%[46 µM] | 2.2µM* | .
CCOC(=O)c1sc2nc3n(c(=O)c2c1C)CCC3 | 24 | -5% | 5% | -11% | -11%
Cc1[nH]nc2c1C(Cc1ccccc1)C(C#N)=C(N)O2 (centres undefined) | 1 | -2% | 7% | -12% | ?
CC(C)c1ccc(NC(=O)c2csnn2)cc1 | -18 | 1% | -9% | 18µM* | ?
Cc1nnc(SCc2cc(=O)[nH]c(=S)[nH]2)s1 | . | . | 10%[46 µM] | 13µM* | .
COc1ccc(/C=C2\CCCC3C2=NC(=S)NC3c2ccc(OC)cc2)cc1 (centres undefined) | 40 | 14µM* | ? | 8.9µM* | ?
CC(=O)N1C(=O)/C(=C2\SC(=S)N(NS(=O)(=O)c3ccc(C)cc3)C2=O)c2ccccc21 | . | . | -3%[46 µM] | 13µM* | .
